High-throughput results (PubChem)
SENP8 block-1: SENP8 protease inhibitors, primary screen, biochemical, luminescence. Sentrin-specific protease 8 (Homo sapiens), Q96LD8. purified SENP8, Z-RLRGG-aminoluciferin cleavage. inhibition, % at 10 µM. 1.2% of 330,000 active; in the data active = inhibition above about 50%
Target sequence (Q96LD8 whole entry, looked up): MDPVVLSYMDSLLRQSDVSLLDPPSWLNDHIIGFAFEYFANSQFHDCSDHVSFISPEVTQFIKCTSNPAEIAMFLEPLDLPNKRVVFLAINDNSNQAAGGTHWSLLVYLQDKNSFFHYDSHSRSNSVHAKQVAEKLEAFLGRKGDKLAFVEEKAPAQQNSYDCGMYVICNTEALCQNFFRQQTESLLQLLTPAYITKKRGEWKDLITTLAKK
SENP6 inh: SENP6 protease inhibitors, primary screen, biochemical, luminescence, uHTS; 1.8% of 330,000 active; Recombinant SENP6 catalytic domain, aminoluciferin luminescence; inhibition, % at 10 µM; Sentrin-specific protease 6 (Homo sapiens), Q9GZR1; AID 2599, 2010;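 active = inhibition above about 50% at the single tested dose, limit read from the data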
TRAIL sens C8: viability loss with TRAIL in NB7+C8 cells, primary screen, TRAIL sensitizer project, cell-based, ATPlite luminescence; inhibition (viability loss, TRAIL sensitization), % at 10 µM; 1% of 360,000 active;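 active = compounds causing at least 50% loss of cell viability in the single-dose screen, relative to plate controls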
SENP7 inh: SENP7 protease inhibitors, primary screen, biochemical, luminescence, uHTS. Sentrin-specific protease 7 (Homo sapiens), Q9BQF6. AID 434973, 2010. inhibition, % at 5 µM. recombinant SENP7, Z-RLRGG-aminoluciferin luminescence, 40 min. 1.5% of 330,000 active;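 active = inhibition above about 50% at the single test dose, limit read from the data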
Target sequence (Q9BQF6 706-1050 limits assumed): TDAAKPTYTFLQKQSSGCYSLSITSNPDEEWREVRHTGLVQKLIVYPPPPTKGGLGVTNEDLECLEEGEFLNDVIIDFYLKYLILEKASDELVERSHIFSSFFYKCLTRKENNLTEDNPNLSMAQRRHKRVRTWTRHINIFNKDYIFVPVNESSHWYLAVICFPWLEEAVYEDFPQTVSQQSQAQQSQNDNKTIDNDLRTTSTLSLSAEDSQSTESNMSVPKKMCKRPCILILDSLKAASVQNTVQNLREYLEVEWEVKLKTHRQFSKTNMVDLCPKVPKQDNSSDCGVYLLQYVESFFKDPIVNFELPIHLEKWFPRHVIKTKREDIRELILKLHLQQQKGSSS
PPC-1+TRAIL kill: compounds killing PPC-1 cancer cells with TRAIL present, primary screen, TRAIL potentiator project, ATPLite luminescence, uHTS; PPC-1 cells + TRAIL, ATPLite viability luminescence; cell killing (% activity), % at 4 µM or 5 µM; 0.41% of 220,000 active; AID 1443, 2008;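 active = cell killing above 50% in the first pass at 4 µM, then a duplicate retest at 5 µM averaging 50% or more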
SENP8 block-2: human SENP8 protease inhibitors, primary screen, biochemical, fluorescence, Nedd8 protein substrate, uHTS | recombinant SENP8 | 0.64% of 360,000 active | inhibition, % at 20 µM; in the data active = inhibition mostly above about 40%, no sharp cut-off; inactive = mostly below about 27%
SENP8 conf-1: SENP8 protease inhibitors, retest, confirmation, biochemical, luminescence, single concentration | Recombinant SENP8, Z-RLRGG-aminoluciferin luminescence, 60 min | 40% of 6,200 active | AID 488912, 2010 | shares compounds with SENP7 inh | inhibition, % at 12.5 µM;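 active = mean inhibition across replicates above about 50%, limit read from the data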
SENP6 confirm: SENP6 protease inhibitors, confirmation, biochemical, luminescence, single concentration; shares compounds with SENP7 inh; recombinant SENP6, Z-RLRGG-aminoluciferin luminescence; inhibition, % at 12.5 µM; 58% of 6,200 active; AID 488915, 2010
SENP7 conf: SENP7 protease inhibitors, retest, confirmation, biochemical, luminescence, single concentration | shares compounds with SENP7 inh | 69% of 6,200 active | recombinant SENP7, Z-RLRGG-aminoluciferin luminescence, 40 min | AID 488917, 2010 | inhibition, % at 12.5 µM
Casp3 select: caspase-3 protease inhibitors, confirmation, selectivity assay for SENP inhibitor project, biochemical, single concentration | 60% of 6,200 active | purified caspase-3, Z-DEVD-aminoluciferin luminescence, 60 min | inhibition, % at 12.5 µM | AID 488918, 2010 | shares compounds with SENP7 inh;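 active = mean inhibition above about 50%, limit read from the data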
SENP luc ctr: interferes with luciferase luminescence in SENP counter-screen; shares compounds with SENP7 inh; 39% of 6,200 active; inhibition, % at 12.5 µM; Pre-incubated SENP8/Z-RLRGG-aminoluciferin, luciferase luminescence interference;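 active = mean inhibition above about 50% when retested at one dose, limit read from the data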
SENP8 conf-2: human SENP8 protease inhibitors, confirmation, biochemical, Nedd8 protein substrate, single concentration; shares compounds with SENP8 block-2; inhibition, % at 25 µM; purified SENP8, Nedd8-AMC/pro-Nedd8 cleavage fluorescence, 30 min; AID 624319, 2012; 15% of 1,400 active; in the data active = inhibition mostly above about 39%, no sharp cut-off; inactive = mostly below about 34%
Numbers stand for hits; n = inactive; x = not tested or not shown. Rows were chosen to be rich in hits. Some 3% of all compounds tested hit in one or more screens of this group.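 The calls were made as follows, unless noted: active = mean inhibition above about 50% in the one-dose retest (limit read from the data); inactive = the rest.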

SMILES	SENP8 block-1	SENP6 inh	TRAIL sens C8	SENP7 inh	PPC-1+TRAIL kill	SENP8 block-2	SENP8 conf-1	SENP6 confirm	SENP7 conf	Casp3 select	SENP luc ctr	SENP8 conf-2
O=C(NNc1cc(N2CCOCC2)nc(N2CCOCC2)n1)c1ccc([N+](=O)[O-])cc1	n	83	n	52	n	70	n	56	n	n	n	44
Nc1ccc(N2CCOCC2)c2nonc12	n	60	n	n	n	69	n	n	n	n	n	78
CCOC(=O)c1nn(-c2ccc(C)c(C)c2)c(=O)c2c(N)scc12	n	51	n	n	n	60	n	n	n	n	n	49
CCOC(=O)c1nn(-c2ccc(OC)cc2)c(=O)c2c(N)scc12	n	n	n	n	n	41.1	x	x	x	x	x	53.4
O=C1c2cccc3cccc(c23)C(=O)C1(O)O	n	n	n	n	x	51.7	x	x	x	x	x	n
O=C1c2ccccc2C(=O)c2[nH]cnc21	x	x	n	x	n	n	x	x	x	x	x	x
OCCCCCNc1ncnc2ccccc12	n	n	n	n	n	n	x	x	x	x	x	x
Cc1cccc[n+]1CC(=O)/C=C1\N(C)c2ccccc2C1(C)C	n	n	n	n	n	n	x	x	x	x	x	x
COC(=O)c1[nH]cnc1C(=O)c1ccccc1	n	n	n	n	n	54.0	x	x	x	x	x	n
COc1ccc(-c2cc(=O)n(-c3ccc([N+](=O)[O-])cc3)[nH]2)cc1	79	92	n	n	n	87	n	n	n	n	n	n
CC1=NN(c2ccc(Cl)cc2)C(=O)C1C(c1ccccc1O)c1c(C)[nH]n(-c2ccc(Cl)cc2)c1=O (stereo unspecified)	n	86	n	92	n	95	n	n	n	n	n	n
N/C(=N\O)c1cn(Cc2ccccc2Cl)c2ccccc12	n	n	n	n	x	n	x	x	x	x	x	x
CN(C)c1ccc(N/C=C/C(=O)c2ccco2)cc1	90	96	62	96	n	45	n	94	101	95	n	n
CCc1ccc(O)c(-c2cc(C(=O)Nc3cccnc3)[nH]n2)c1	n	n	n	n	n	n	x	x	x	x	x	x
O=C(c1ccc([N+](=O)[O-])o1)N1CCc2ccccc21	n	52	n	n	x	48	n	52	n	59	n	n
O=C1Cc2ccccc2C(=O)N1CCc1ccccc1	95	97	n	87	n	98	86	96	86	96	n	88
Cc1cnc(NC(=O)CCNC(=O)c2ccccc2Cl)s1	n	n	n	n	n	n	x	x	x	x	x	x
CC1CCCCN1C(=O)COC(=O)c1cc(Cl)c2c(c1)OCO2 (stereo unspecified)	n	n	n	n	x	n	x	x	x	x	x	x
CC(=O)N(C)c1ccc(NC(=O)Cc2cccs2)cc1	n	n	n	n	x	n	x	x	x	x	x	x
O=C(/C=C/c1c[nH]c2ccccc12)c1ccccc1	n	n	n	n	n	n	x	x	x	x	x	x
Cc1ccc(S(=O)(=O)N2CCN(C(=O)CN3CCc4ccccc4C3)CC2)cc1	n	n	n	n	n	n	x	x	x	x	x	x
COc1ccccc1N1C(=O)Cc2ccccc2C1=O	n	69	n	n	x	90	n	63	n	n	n	55
Brc1ccccc1OCCN1CCCC1	n	n	n	n	x	n	x	x	x	x	x	x
CCOC(=O)C(=O)N(C)c1c(CC)nc2c(OCc3cc(Cl)cc(Cl)c3)cccn12	x	x	n	x	x	n	x	x	x	x	x	x
Nc1nnc2c(n1)CCCC2	n	56	n	n	n	88	n	61	n	n	n	63
SMILES	SENP8 block-1	SENP6 inh	TRAIL sens C8	SENP7 inh	PPC-1+TRAIL kill	SENP8 block-2	SENP8 conf-1	SENP6 confirm	SENP7 conf	Casp3 select	SENP luc ctr	SENP8 conf-2
CCOc1ccc(S(=O)(=O)NCCC(=O)NCc2ccncc2)cc1	n	n	n	n	x	n	x	x	x	x	x	x
[O-]/C(=C(\C(=S)NCc1ccco1)[n+]1ccccc1)c1ccccc1Br	n	n	n	n	n	41.6	x	x	x	x	x	n
COC(=O)c1ccc(NC(=O)C(=O)c2cccn2C)cc1	93	95	62	95	n	30	94	97	102	97	80	n
CC(OC(=O)C1CCN(S(=O)(=O)c2ccc3c(c2)OCCO3)CC1)C(=O)NC1(C#N)CCCCC1 (stereo unspecified)	x	x	n	x	x	n	x	x	x	x	x	x
Nc1nc2ncc(CNc3ccc(C(=O)N[C@@H](CCC(=O)O)C(=O)O)cc3)nc2c(=O)[nH]1	n	n	n	n	x	n	x	x	x	x	x	x
COc1ccc(NC(=S)Nc2ccc3nsnc3c2)cc1	95	96	n	89	n	52	n	90	84	n	n	71
COc1ccc(S(=O)(=O)Oc2ccc3cccc(N)c3c2)cc1	84	86	n	n	x	56	n	n	n	n	n	n
CCCCN(C(=O)CSCC(=O)Nc1ccc(OC)cc1)c1c(N)n(CC(C)C)c(=O)[nH]c1=O	x	x	n	x	x	n	x	x	x	x	x	x
COc1cccc(OC)c1C(=O)OCC(=O)NC1CCCCCC1	n	n	n	n	x	n	x	x	x	x	x	x
CC1(C)N=C(N)N=C(N)N1c1cc(Cl)ccc1Cl	x	x	n	x	x	n	x	x	x	x	x	x
